In PubChem BioAssay (NCATS):
Records with an inconclusive call do not appear. Activity calls are given as the source filed them. Calls come from the whole dose curve; as a rule, active = well fitted curve in the direction sought with a large enough effect; inconclusive = small, poorly fitted or top-dose-only effect, or another doubt; inactive = no such curve, though single readings can be large; an effect the other way counts as inactive or inconclusive.

What was measured:
CRL-7250 = normal cell line; experiment: Cytotoxic Profiling of Annotated Libraries Using Quantitative High-Throughput Screening (AID 1296008); conditions: Five cell lines viability, CellTiter-Glo ATP luminescence, 48-72 h; max response: stronger effect = lower value; note: nearly all actives have a fitted effect of over 60% in size
Summary of the method: (§1)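 Compounds were pin-transferred onto cells and incubated 48 or 72 hr at 37 degree Celsius, 95% humidity. CellTiter-Glo was added, plates sat 10 min at room temperature, then ATP-coupled luminescence was imaged as the viability read-out.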

HaCat = experiment: as above; conditions: Five cell lines viability, CellTiter-Glo ATP luminescence, 48-72 h; max response: stronger effect = lower value
Summary of the method: as §1

KB-3-1 = experiment: as above; conditions: Five cell lines viability, CellTiter-Glo ATP luminescence, 48-72 h; max response: stronger effect = lower value
Summary of the method: as §1

NIH3T3 = experiment: as above; conditions: Five cell lines viability, CellTiter-Glo ATP luminescence, 48-72 h; max response: stronger effect = lower value
Summary of the method: as §1

C33A = experiment: Primary qHTS to identify gynecologic anti-cancer compounds using libraries of approved drugs and bioactive compounds (AID 1345084); conditions: Gynecologic cancer cell panel viability, ATPlite luminescence, 48 h; series mostly up to 57.5 µM; note: nearly all actives have a fitted effect of over 55% in size
Summary of the method: (§2)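 Five-concentration response, 48 h; readout is ATP-driven luciferase luminescence.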

CAOV3 = experiment: as above; conditions: Gynecologic cancer cell panel viability, ATPlite luminescence, 48 h; series mostly up to 57.5 µM
Summary of the method: as §2

CASKI = experiment: as above; conditions: Gynecologic cancer cell panel viability, ATPlite luminescence, 48 h; series mostly up to 57.5 µM
Summary of the method: as §2

Es-2 = experiment: as above; conditions: Gynecologic cancer cell panel viability, ATPlite luminescence, 48 h; series mostly up to 57.5 µM
Summary of the method: as §2

HeLa = experiment: as above; conditions: Gynecologic cancer cell panel viability, ATPlite luminescence, 48 h; series mostly up to 57.5 µM
Summary of the method: as §2

Hek293T = experiment: as above; conditions: Gynecologic cancer cell panel viability, ATPlite luminescence, 48 h, control line for the selectivity index; series mostly up to 57.5 µM
Summary of the method: as §2

JEG-3 = experiment: as above; conditions: Gynecologic cancer cell panel viability, ATPlite luminescence, 48 h; series mostly up to 57.5 µM
Summary of the method: as §2

OV90 = experiment: as above; conditions: Gynecologic cancer cell panel viability, ATPlite luminescence, 48 h; series mostly up to 57.5 µM
Summary of the method: as §2

PA-1 = experiment: as above; conditions: Gynecologic cancer cell panel viability, ATPlite luminescence, 48 h; series mostly up to 57.5 µM
Summary of the method: as §2

SKOV3 = experiment: as above; conditions: Gynecologic cancer cell panel viability, ATPlite luminescence, 48 h; series mostly up to 57.5 µM
Summary of the method: as §2
% is set by controls: 0 for no effect and ±100 for the full control effect.

C[C@@H]1C[C@H](C)CN(CCC(=O)Nc2ccc(Br)cc2)C1
inactive: max response (CRL-7250) -5.34% | max response (HaCat) -4.42% | max response (KB-3-1) -13.7% | max response (NIH3T3) -17.9% | Potency (C33A) | Potency (CAOV3) | Potency (CASKI) | Potency (Es-2) | Potency (HeLa) | Potency (Hek293T) | Potency (JEG-3) | Potency (OV90) | Potency (PA-1) | Potency (SKOV3)

CC(=O)O[C@H]1C[C@@](O)(C(C)C)[C@@H]2[C@@H](OC(=O)c3ccc(O)cc3)CC(C)=CC[C@@]12C
inactive: max response (CRL-7250) 3.65% | max response (HaCat) -1.16% | max response (KB-3-1) 6.43% | max response (NIH3T3) -25.3% | Potency (C33A) | Potency (CAOV3) | Potency (CASKI) | Potency (Es-2) | Potency (HeLa) | Potency (Hek293T) | Potency (JEG-3) | Potency (OV90) | Potency (PA-1) | Potency (SKOV3)

CC1(C)CC[C@]23CO[C@@]4(CCC5[C@@]6(C)CC[C@H](O[C@@H]7OC[C@H](O[C@@H]8O[C@H](CO)[C@@H](O)[C@H](O)[C@H]8O[C@@H]8OC[C@@H](O)[C@H](O)[C@H]8O)[C@H](O)[C@H]7O)[C@@](C)(CO)C6CC[C@@]5(C)[C@]4(C)CC2=O)[C@@H]3C1 (some centres not stated)
inactive: max response (CRL-7250) -12.4% | max response (HaCat) 2.87% | outcome (KB-3-1) | max response (NIH3T3) -14.1% | activity change, negative = cytotoxicity (C33A) -27.4% [at 11.6 µM] | activity change, negative = cytotoxicity (CAOV3) 7.02% [at 11.6 µM] | activity change, negative = cytotoxicity (CASKI) -3.31% [at 11.6 µM] | activity change, negative = cytotoxicity (Es-2) 9.11% [at 11.6 µM] | activity change, negative = cytotoxicity (HeLa) 16.9% [at 11.6 µM] | activity change, negative = cytotoxicity (Hek293T) 5.05% [at 11.6 µM] | activity change, negative = cytotoxicity (JEG-3) -8.75% [at 11.6 µM] | activity change, negative = cytotoxicity (OV90) -4.17% [at 11.6 µM] | activity change, negative = cytotoxicity (PA-1) 10.3% [at 11.6 µM] | activity change, negative = cytotoxicity (SKOV3) -7.83% [at 11.6 µM]

O=C(NC1CCC1)c1ccc(C#Cc2cccc(F)c2)nc1
inactive: max response (CRL-7250) -2.08% | max response (HaCat) -7.87% | max response (KB-3-1) 8.07% | max response (NIH3T3) -25.1% | Potency (C33A) | Potency (CAOV3) | Potency (CASKI) | Potency (Es-2) | Potency (HeLa) | Potency (Hek293T) | Potency (JEG-3) | Potency (OV90) | Potency (PA-1) | Potency (SKOV3)

COc1ccc(CN2CCN(CCCSc3cc(C(C)(C)C)c(O)c(C(C)(C)C)c3)CC2)c(OC)c1OC
inactive: outcome (CRL-7250) | max response (HaCat) -2% | outcome (KB-3-1) | max response (NIH3T3) 4.43% | activity change, negative = cytotoxicity (C33A) 1.62% [at 11.6 µM] | activity change, negative = cytotoxicity (CAOV3) 11% [at 11.6 µM] | activity change, negative = cytotoxicity (CASKI) -0.531% [at 11.6 µM] | activity change, negative = cytotoxicity (Es-2) 12.2% [at 11.6 µM] | activity change, negative = cytotoxicity (HeLa) 8.85% [at 11.6 µM] | activity change, negative = cytotoxicity (Hek293T) -2.05% [at 11.6 µM] | activity change, negative = cytotoxicity (JEG-3) 1.83% [at 11.6 µM] | activity change, negative = cytotoxicity (OV90) 3.61% [at 11.6 µM] | activity change, negative = cytotoxicity (PA-1) 1.3% [at 11.6 µM] | activity change, negative = cytotoxicity (SKOV3) 17.3% [at 11.6 µM]

CC(C)=CCCC1(C)C2CCC1(C)C(O)C2 (configuration not stated)
inactive: max response (CRL-7250) -2.07% | max response (HaCat) -23% | max response (KB-3-1) -23.6% | max response (NIH3T3) 0.907% | Potency (C33A) | Potency (CAOV3) | Potency (CASKI) | Potency (Es-2) | Potency (HeLa) | Potency (Hek293T) | Potency (JEG-3) | Potency (OV90) | Potency (PA-1) | Potency (SKOV3)

COc1c(C)cc(NC(=O)c2nn(Cc3ccc(F)cc3)c3c2CN(C(=O)c2ccc[nH]2)C[C@]3(C)C(N)=O)cc1C
inactive: max response (CRL-7250) -1.93% | max response (HaCat) -0.617% | outcome (KB-3-1) | max response (NIH3T3) -14% | activity change, negative = cytotoxicity (C33A) 12.3% [at 11.6 µM] | activity change, negative = cytotoxicity (CAOV3) -4.37% [at 11.6 µM] | activity change, negative = cytotoxicity (CASKI) -0.257% [at 11.6 µM] | activity change, negative = cytotoxicity (Es-2) 4.64% [at 11.6 µM] | activity change, negative = cytotoxicity (HeLa) -7.03% [at 11.6 µM] | activity change, negative = cytotoxicity (Hek293T) 7.03% [at 11.6 µM] | activity change, negative = cytotoxicity (JEG-3) 1.95% [at 11.6 µM] | activity change, negative = cytotoxicity (OV90) 16.4% [at 11.6 µM] | activity change, negative = cytotoxicity (PA-1) 15.5% [at 11.6 µM] | activity change, negative = cytotoxicity (SKOV3) -24.2% [at 11.6 µM]

Nc1nc2c(s1)CCN(Cc1ccc(Cl)cc1)CC2
inactive: outcome (CRL-7250) | max response (HaCat) -24.3% | max response (KB-3-1) 6.96% | max response (NIH3T3) 0.621% | Potency (C33A) | Potency (CAOV3) | Potency (CASKI) | Potency (Es-2) | Potency (HeLa) | Potency (Hek293T) | Potency (JEG-3) | Potency (OV90) | Potency (PA-1) | Potency (SKOV3)

CC(C)(Cc1ccccc1)NCC(O)c1ccc(O)c(NS(C)(=O)=O)c1 (configuration not stated)
inactive: max response (CRL-7250) 0.0508% | max response (HaCat) 2.45% | max response (KB-3-1) -4.4% | max response (NIH3T3) 0.817% | Potency (C33A) | Potency (CAOV3) | Potency (CASKI) | Potency (Es-2) | Potency (HeLa) | Potency (Hek293T) | Potency (JEG-3) | Potency (OV90) | Potency (PA-1) | Potency (SKOV3)

CCOC(=O)N1c2ccc(C(F)(F)F)cc2C(N(Cc2cc(C(F)(F)F)cc(C(F)(F)F)c2)C(=O)OC)CC1CC (configuration not stated)
inactive: max response (CRL-7250) -2.53% | max response (HaCat) -2.39% | max response (KB-3-1) -0.758% | max response (NIH3T3) 3.11% | Potency (C33A) | Potency (CAOV3) | Potency (CASKI) | Potency (Es-2) | Potency (HeLa) | Potency (Hek293T) | Potency (JEG-3) | Potency (OV90) | Potency (PA-1) | Potency (SKOV3)

CC(C)c1ccc(NC(=O)Cn2cnc3c2c(=O)n(C)c(=O)n3C)cc1
inactive: outcome (CRL-7250) | max response (HaCat) -14.6% | max response (KB-3-1) 2.05% | max response (NIH3T3) -6.55% | Potency (C33A) | Potency (CAOV3) | Potency (CASKI) | Potency (Es-2) | Potency (HeLa) | Potency (Hek293T) | Potency (JEG-3) | Potency (OV90) | Potency (PA-1) | Potency (SKOV3)

O=C1Nc2ccccc2-c2nc3ccccc3c(=O)n2-c2c(O)cccc21
inactive: max response (CRL-7250) 3.48% | max response (HaCat) -26.5% | max response (KB-3-1) 0.451% | max response (NIH3T3) 1.73% | Potency (C33A) | Potency (CAOV3) | Potency (CASKI) | Potency (Es-2) | Potency (HeLa) | Potency (Hek293T) | Potency (JEG-3) | Potency (OV90) | Potency (PA-1) | Potency (SKOV3)

COc1cc2c(cc1O)C1(Cc3ccc4c(c3C1O)OCO4)[N+](C)([O-])CC2 (configuration not stated)
inactive: outcome (CRL-7250) | max response (HaCat) -20.1% | outcome (KB-3-1) | max response (NIH3T3) -2.31% | Potency (C33A) | Potency (CAOV3) | Potency (CASKI) | Potency (Es-2) | Potency (HeLa) | Potency (Hek293T) | Potency (JEG-3) | Potency (OV90) | Potency (PA-1) | Potency (SKOV3)
